Source: PubChem BioAssay (National Center for Advancing Translational Sciences (NCATS))
SMN2 splice up: enhancers of SMN2 splice variant expression; 2.8% of 210,000 active; Potency, µM (titrated, usually from 46.1 µM), for inactives: top-dose activity change, positive = activation, hits mostly activators; AID 1458; HEK293 SMN2-luciferase splicing reporter, luminescence, 30-36 h; also: % of control where 0% means no effect; nearly all actives have a fitted effect of over 55% in size
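HEK293 cells carry an SMN2 […]–luciferase reporter in which exon 7 inclusion puts luciferase in frame. Cells were plated 10-12 h before compound addition, then incubated 30-36 h at 37C. ONE-Glo luminescence was read; sodium butyrate at 4.5 mM final served as control.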
ELG1 genotoxic: genotoxicity induction in ELG1-luciferase HEK293T cells; Potency, µM (highest dose often 46 µM), for inactives: top-dose activity change, positive = activation, usual class: activators; AID 504466; HEK293T ELG1-luciferase reporter, luminescence, 16 h; 1.3% of 330,000 active; also: % of control where 0% means no effect; nearly all actives have a fitted effect of over 60% in size
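Luminescence read-out: rising ELG1-luciferase signal, reflecting elevated ELG1 protein under genetic stress, flags genotoxic compounds. Cells were treated for 16 hr at 37 °C before ONE-Glo detection.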
Rab9 prom act: activates the Rab9 promoter; Potency, µM (doses to about 9.22 µM), for inactives: at the highest dose activation, negative = inhibition, actives largely listed as activators; 2.8% of 320,000 active; AID 485297; Huh7 Rab9 promoter-luciferase reporter, luminescence, 24 h; also: % of control where 0% means no effect; nearly all actives have a fitted effect of over 60% in size
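Huh7 cells stably carrying a Rab9 promoter-luciferase reporter, 1500 cells per well in OP-MEM I with 10% FBS, treated with compound 24 hours at 37C. Luciferase activity read by luminescence after 10 minutes with Amplite reagent.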
FLuc counter: firefly luciferase modulation, counter-screen for miR-21 project; AID 588342; purified FLuc, Km substrates, luminescence inhibition; P08659; 6.9% of 360,000 active; Potency, µM (highest dose often 57.5 µM), without a hit: at the top dose activity change, negative = inhibition, actives largely listed as inhibitors;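 also: plate controls were vehicle for no effect and reference inhibitor for full effect; nearly all actives have a fitted effect of over 55% in size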
Target sequence (P08659 whole entry, looked up): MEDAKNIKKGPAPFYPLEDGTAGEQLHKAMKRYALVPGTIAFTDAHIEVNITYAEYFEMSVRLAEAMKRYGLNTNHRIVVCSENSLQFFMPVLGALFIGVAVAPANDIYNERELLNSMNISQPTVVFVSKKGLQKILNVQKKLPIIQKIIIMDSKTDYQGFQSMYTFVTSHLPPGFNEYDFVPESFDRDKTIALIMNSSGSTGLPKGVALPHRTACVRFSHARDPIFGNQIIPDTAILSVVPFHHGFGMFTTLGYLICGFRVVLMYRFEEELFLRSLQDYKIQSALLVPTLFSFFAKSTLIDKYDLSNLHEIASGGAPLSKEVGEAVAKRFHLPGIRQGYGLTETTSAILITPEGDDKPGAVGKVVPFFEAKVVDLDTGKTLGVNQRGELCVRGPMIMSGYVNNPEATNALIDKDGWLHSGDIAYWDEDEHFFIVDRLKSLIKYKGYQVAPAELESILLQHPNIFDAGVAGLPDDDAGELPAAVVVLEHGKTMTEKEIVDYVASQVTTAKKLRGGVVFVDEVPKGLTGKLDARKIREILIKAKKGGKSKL
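Biochemical qHTS of compounds, final roughly 60 µM downward over six points, against 10 nM purified firefly luciferase using Km concentrations of substrates (10 uM D-luciferin, 10 uM ATP) in Tris acetate pH 7.5 buffer; luminescence output.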
NPC1 promoter act: activators of NPC1 promoter. Huh7 NPC1 promoter luciferase reporter, 24 h. Potency, µM (series often up to 9.22 µM), without a hit: top-dose activation, usual class: activators. 2.4% of 320,000 active; also: % of control where 0% means no effect; nearly all actives have a fitted effect of over 60% in size
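Quantitative HTS used a cell-based reporter: Huh7 cells stably bearing the NPC1 promoter upstream of luciferase were treated with compounds for 24 h, and promoter activation was read as luminescence.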
ELG1 DNA repair: ELG1-dependent DNA repair inhibition. HEK293T ELG1-luciferase reporter, luminescence, 16 h; DNA damage induced by 5-fluorouridine. Potency, µM (series often up to 46.1 µM), for inactives: at the top dose activity change, negative = inhibition, actives largely listed as inhibitors. 2.3% of 330,000 active; also: % is scaled to controls: 0 for no effect and ±100 for the full control effect; nearly all actives have a fitted effect of over 55% in size
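Reporter activity after DNA damage by 5-fluorouridine is monitored. Compound-treated cells incubate 16 hr at 37 °C, then ONE-Glo is added for 30 min before luminescence reading.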
* = called active by the depositor; ? = inconclusive; · = no result shown; [ ] = dose if it differs, or a comment. Rows were chosen to be rich in hits. Some 9.3% of all compounds tested hit in one or more screens of this group. Calls follow the shape of the dose curve; as a rule, active = well fitted curve in the direction sought with a large enough effect; inconclusive = small, poorly fitted or top-dose-only effect, or another doubt; inactive = no such curve, though single readings can be large; an effect the other way counts as inactive or inconclusive. Potency is read from the fitted curve at half-maximal effect.

SMILES	SMN2 splice up	ELG1 genotoxic	Rab9 prom act	FLuc counter	NPC1 promoter act	ELG1 DNA repair
O=C(CN1C(=O)c2ccccc2S1(=O)=O)NCc1ccccn1	·	2%	0%	0%	-1%	11%
Nc1nc(SCc2ccccc2)[nH]c(=O)c1-c1ccccc1	13µM*	12µM*	?	19µM*	?	?
CC(C)(C)OC(=O)N1CCC[C@H]1c1nnc(SCC(=O)Nc2cccc(Cl)c2)o1	·	0%	1%	?	-2%	-8%
c1ccc2nc(-c3ccc(N4CCOCC4)cc3)ccc2c1	?	?	0.1µM*	0.27µM*	0.25µM*	?
COc1cccc(/C=N/NC(=O)C(=O)N2CCCC2)c1OC	0%	0%	3%	-12%	-1%	-3%
CCC(C)c1ccc(NC(=O)C2CC2)cc1 (centres undefined)	2%	?	29%	15µM*	16%	?
O=c1c2ccccc2nnn1COc1cccc(Cl)c1	?	31%	-1%	-51%	?	?
CN(C)c1ccc(C(=O)/C=C/c2ccco2)cc1	13µM*	?	2.8µM*	0.38µM*	3.2µM*	?
Cc1ccc(-c2csc3ncnc(NCCN4CCOCC4)c23)cc1	-38%	-5%	-6%	10%	1%	?
Cc1occc1C(=O)O/N=C(\N)c1ccc(Cl)cc1	·	?	4µM*	9.5µM*	?	?
Cc1ccc(/C=N/Nc2ccc(F)cc2)s1	·	10%	27%	?	29%	-5%
O=C(OCc1ccccc1)c1ccccc1	-17%	·	·	·	·	·
COc1ccc(/C=C2\SC(=Nc3ccccc3)NC2=O)cc1	·	7%	4%	7.6µM*	-5%	-17%
COc1ccccc1/C=C/C=N/NC(=O)c1cccs1	·	?	3.2µM*	11µM*	2.5µM*	?
COc1ccccc1OCC(=O)N/N=C/c1cccc2cccnc12	·	-1%	-5%	-18%	-3%	-16%
CCNC(=S)NNC(=O)c1cc(-c2cccnc2)nc2ccccc12	13%	3%	3%	9.5µM*	-3%	?
COc1cccc(C(=O)NN=C2CCCC2)c1	·	1%	9%	6%	-3%	-2%
CCOC(=O)c1[nH]c2ccc(F)cc2c1NC(=O)c1ccccc1C(=O)O	·	11%	6%	-19%	18%	?
COCCn1c(COc2ccc(C)cc2)nc2ccccc21	7%	11%	?	9.5µM*	?	?
CC1CN(S(=O)(=O)c2cccc(-c3cn4cccnc4n3)c2)CC(C)O1 (centres undefined)	-9%	-1%	-4%	-1%	19%	-33%
Cc1ccc(-n2c(SCC(=O)Nc3c(C)cccc3C)nc(O)c(C)c2=O)cc1	-14%	·	·	3%	·	·
Cc1cccc(C)c1OCC(O)CN1CCC(CN2C(=O)c3cccc4cccc(c34)C2=O)CC1 (centres undefined)	·	-17%	-5%	7%	1%	23µM*
Cc1cccc(OCCn2c(=O)n(C)c3ccccc32)c1	13µM*	6.5µM*	1.8µM*	15µM*	3.2µM*	?
O=C(N/N=C/c1c[nH]c2ccccc12)c1cccc([N+](=O)[O-])c1	-8%	0%	5%	?	13%	-14%
Fc1cccc(Cc2noc(CN3CCCCC3c3ccccn3)n2)c1 (centres undefined)	·	?	?	24µM*	?	?
SMILES	SMN2 splice up	ELG1 genotoxic	Rab9 prom act	FLuc counter	NPC1 promoter act	ELG1 DNA repair
Cc1ccc(C(CC(=O)c2ccco2)SCCO)cc1 (centres undefined)	-7%	?	30%	11µM*	26%	?
Cc1cc(C)c(NS(=O)(=O)c2cc(-c3cnc(C4CC4)o3)ccc2C)c(C)c1	·	·	·	-5%	·	·
O=C(O)CC/C(=N\Nc1ccc(S(=O)(=O)N2CCCC2)cc1[N+](=O)[O-])c1cccs1	-30%	-17%	0%	-4%	-1%	21µM*
S=c1[nH]nc(-c2cccnc2)o1	26%	1%	4%	-2%	-2%	2%
CCCCn1c(N)c(N(CC(C)C)C(=O)c2cccc(S(=O)(=O)N3CCN(C)CC3)c2)c(=O)[nH]c1=O	·	-1%	-1%	7%	-3%	?
O=[N+]([O-])c1cc(/C=N\Nc2nccs2)ccc1O	?	-5%	1%	17µM*	5%	-17%
COc1ccc(OCC(O)Cn2c(Nc3ccccc3)nc3c2c(=O)n(C)c(=O)n3C)cc1 (centres undefined)	-5%	5%	5%	3%	-1%	?
O=C1/C(=C/c2ccccn2)COc2ccccc21	0%	-3%	8%	8.5µM*	1%	?
COCCn1c(C)cc(C(=O)CN2C(=O)NC3(CCCCCC3)C2=O)c1C	·	?	2µM*	11µM*	2.5µM*	?
N#C/C(=C\c1ccc(Sc2ccccc2)o1)c1nc2ccccc2[nH]1	11µM*	?	2.2µM*	2.7µM*	2.8µM*	?
CCc1ccc(NC(=O)C2=CC(c3ccc(OC)c(OC)c3)=NS(=O)(=O)N2C)cc1	·	-9%	-16%	-15%	-16%	13µM*
CCN(CC)c1ccc(/C=C/C(=O)c2ccc(Br)cc2)cc1	-3%	1%	-2%	17µM*	-10%	10%
COc1cccc(OCc2nc3ccccc3n2CCOc2cccc(C)c2)c1	12%	·	·	-18%	·	·
CC1(C)Cc2c(c(N3CCOCC3)nc3snc(N)c23)CO1	?	1%	-4%	3%	-16%	8%
Cc1nnc(NC(=O)CSc2ccccn2)s1	6%	1%	2%	1%	3%	?
COc1ccc(S(=O)(=O)N(C)c2nc3ccccc3n3c(CC(C)C)nnc23)cc1	·	0%[9.26 µM]	4%	-2%	-2%	-19%
Cc1c(CC(=O)N2CCN(C(=O)C3COc4ccccc4O3)CC2)c(=O)oc2cc(O)cc(O)c12 (centres undefined)	·	1%[9.26 µM]	-1%	5%	-8%	?
O=C(Nc1cccc(C(=O)OCc2cc(=O)n3c4c(sc3n2)CCCC4)c1)c1ccccc1	·	·	·	2.4µM*	·	·
Cc1ccc(CSC2=Nc3ccccc3C3=NC(CC(=O)NCc4ccco4)C(=O)N23)cc1 (centres undefined)	11µM*	6%	-4%	?	9%	?
